Screening data (PubChem BioAssay)
Sampled rows, rich in hits. Any-hit rate of the full collection: about 6.1%.
PK Bst – modulators of Bacillus stearothermophilus pyruvate kinase; Potency, µM; purified pyruvate kinase, luminescence ATP production; ribose 5-phosphate activator present at AC10; hit rate 1.2% among 51,000; AID 361; in the data active = potency below about 11 µM; inconclusive = mostly about 12 µM to 25 µM;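 the screen sought inhibitors and activators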;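 also: scaled between full activation by ribose 5 phosphate and full inhibition by luteolin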
TSHR agonist – agonists of human thyroid stimulating hormone receptor. HEK293-CNG-TSHR cells (CNG channel as cAMP sensor), membrane potential dye, cAMP. P16473. Potency, µM (titrated, usually from 57.1 µM), for inactives: top-dose activation, usual class: activators. AID 926. hit rate 0.48% among 73,000; active = well fitted activation curve with a large enough effect in the main read-out, with a control signal flat, not every such curve was filed as active; inconclusive = small, poorly fitted or top-dose-only effect, or a change in a side signal; inactive = no such curve, though single readings can be large or run the other way; % of control where 0% means no effect;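 also: the control signal comes from parental cells without the receptor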
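cAMP rise detected as CNG-channel membrane depolarization by fluorescent dye (emission 590 nm), 30 min after compound, following 60 min dye loading containing 100 uM RO 20-1724 at room temperature. Cells: TSHR/CNG HEK 293, with parental CNG HEK 293 as control.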
Luciferase inh – blocks Photinus pyralis firefly luciferase activity | purified firefly luciferase, luminescence, 8 min | Potency, µM (top dose mostly 57.1 µM), for the others: at the highest dose activity change, negative = inhibition, most hits filed as inhibitors | hit rate 2.2% among 72,000; also: % is scaled to controls: 0 for no effect and ±100 for the full control effect; nearly all actives have a fitted effect of over 40% in size
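Luminescence read-out after 8 min at room temperature; enzyme reaction used luciferin plus 10 uM ATP (linear range) in imidazole buffer pH 7.2 with KCl, MgCl2, Tween 20 and BSA. Each sample was run as a titration.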
ERK AVP inh – vasopressin-driven ERK pathway inhibition. AID 995. HEK293-V1b, vasopressin-stimulated pERK AlphaScreen. hit rate 0.99% among 72,000. Potency, µM (series often up to 57.5 µM), inactives show at the top dose activity, negative = inhibition, actives largely listed as inhibitors; also: % is scaled to controls: 0 for no effect and ±100 for the full control effect; nearly all actives have a fitted effect of over 55% in size
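Phosphorylated ERK1/2 detected via AlphaScreen bead proximity in lysates of V1b-expressing HEK293 cells given 25 nM vasopressin for 5 min after 30 min compound exposure (37 °C). AC50 from Hill equation; basal DMSO 0%, vasopressin 100%.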
HEK293 cAMP cs – raises cAMP in parental HEK293 cells, TSHR agonist counter-screen; AID 938; hit rate 2.5% among 73,000; Potency, µM (doses to about 57.1 µM), for the others: at the top dose activation, hits mostly activators; parental HEK293 CNG cAMP sensor, membrane potential fluorescence; also: % of control where 0% means no effect; nearly all actives have a fitted effect of over 55% in size
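Parental HEK 293 cells stably expressing a cAMP-gated CNG channel were loaded with membrane potential dye containing 100 uM RO 20-1724 for 60 min. Compound added for 30 min; depolarization read as fluorescence intensity at 590 nm.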
GBA mod – modulators of human glucocerebrosidase; P04062; purified enzyme, resorufin glucoside fluorescence (screen aimed at inhibitors), 20 min; Potency, µM; hit rate 1.1% among 48,000; in the data active = potency below about 15 µM; inconclusive = mostly about 16 µM to 33 µM;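 also: the screen sought inhibitors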
Target sequence (P04062 whole entry, looked up): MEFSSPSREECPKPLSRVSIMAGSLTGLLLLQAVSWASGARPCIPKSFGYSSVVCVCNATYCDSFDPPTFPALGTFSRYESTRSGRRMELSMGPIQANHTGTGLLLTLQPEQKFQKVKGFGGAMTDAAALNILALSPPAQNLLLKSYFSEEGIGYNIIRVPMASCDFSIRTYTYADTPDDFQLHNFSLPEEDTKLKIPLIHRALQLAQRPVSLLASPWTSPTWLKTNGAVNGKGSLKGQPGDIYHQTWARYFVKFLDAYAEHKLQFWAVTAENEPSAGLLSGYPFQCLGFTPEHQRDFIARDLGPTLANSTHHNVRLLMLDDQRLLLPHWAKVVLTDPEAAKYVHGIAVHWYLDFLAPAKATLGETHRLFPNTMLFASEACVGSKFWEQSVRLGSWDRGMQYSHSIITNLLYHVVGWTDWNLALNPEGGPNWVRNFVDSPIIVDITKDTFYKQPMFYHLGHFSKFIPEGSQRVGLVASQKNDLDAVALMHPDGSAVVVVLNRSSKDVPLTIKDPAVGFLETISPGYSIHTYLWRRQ
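Wild-type enzyme at 0.2 nM final in 50mM citric acid/KH2PO4, 10mM sodium taurocholate, 0.01% tween-20, pH 5.9, with resorufin beta-D-glucopyranoside at 30 uM final. Compounds titrated, 20 min at RT, red fluorescence read; AC50 from titration.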
* marks the source's active call; other numbers are inactive results; i = inactive; ? = inconclusive; nt = no result shown; [ ] = another dose, or the depositor's remark. Unless noted, calls follow the shape of the dose curve; as a rule, active = well fitted curve in the direction sought with a large enough effect; inconclusive = small, poorly fitted or top-dose-only effect, or another doubt; inactive = no such curve, though single readings can be large; an effect the other way counts as inactive or inconclusive. Potency is read from the fitted curve at half-maximal effect.

SMILES	PK Bst	TSHR agonist	Luciferase inh	ERK AVP inh	HEK293 cAMP cs	GBA mod
COc1ccc(COC(=O)N/N=C2/C[C@@H](O)[C@@H](O)[C@@H]3[C@@H]4C(=O)N(c5cccc(Oc6ccccc6)c5)C(=O)[C@H]4CC[C@@H]23)cc1	nt	-7.0%[11.4 µM]	-0.9%[11.4 µM]	-8.6%[11.5 µM]	-1.5%[11.4 µM]	nt
Cc1occc1C(=O)Nc1nnc(C(F)(F)F)s1	>57	1.2%	-4.4%	-14.9%	-0.8%	?
CCOC(=O)CCC(NC(=O)c1ccc(NCN2C(=O)c3ccccc3C2=O)cc1)C(=O)OCC (stereo not given)	nt	?	1.1%	19.9%	0.794µM*	nt
CCSc1nc(N)c2c3c(sc2n1)CCC3	>25.6	nt	-16.0%[25.5 µM]	nt	nt	nt
COc1ccccc1OCC(=O)N(Cc1nc(-c2ccc(Cl)cc2)no1)C(C)C	nt	?	1.2%	?	?	nt
O=C(O)c1ccc(Cl)cc1NC(=O)C1CCCO1 (stereo not given)	>57	?	2.1%	-25.9%	?	>76.9
C(=Nc1ccc2c(c1)Cc1ccccc1-2)c1ccccn1	nt	-5.6%[11.4 µM]	-2.4%[11.4 µM]	-13.8%[11.5 µM]	2.2%[11.4 µM]	nt
CN(Cc1ccco1)c1ncnc2ccc(-c3ccoc3)cc12	nt	?	1.8%[2.29 µM]	-27.0%	15.8µM*	nt
COc1ccc2nc(N3CCCCC3)c(C#N)cc2c1	i	6.2%	25.1µM*	102.5%	5.2%	nt
O=C(Nc1ccc(Cl)cc1)c1ccncc1	nt	24.3%	-0.8%	30.8%	-1.5%	nt
Cc1cc(C(=O)CSC(=S)SC(C)(C)C)ccc1Cl	nt	-2.6%[11.4 µM]	-7.6%[11.4 µM]	8.0%[11.5 µM]	2.5%[11.4 µM]	nt
COC(=O)[C@@H]1C[C@H]1[C@@H](NC(C)=O)c1ccccc1	nt	1.1%	nt	1.2%	9.1%	nt
CC(=O)Nc1ccc(N/C=C/C(=O)c2ccco2)cc1	i	-10.4%	25.1µM*	-4.3%	-6.9%	>76.9
COC(=O)C1=C(C)N(Cc2ccccc2)C2=C3C(=O)N(C)C(=O)C3[C@@](O)(C(=O)OC)C(=O)N2C1c1ccccc1 (stereo not given in full)	nt	?	nt	0.8%[11.5 µM]	3.0%[11.4 µM]	nt
CCCn1c(=O)c2ccccc2n2c(SCc3c(C(=O)OCC)oc4ccccc34)nnc12	>57	?	-0.5%	4.3%	15.8µM*	>76.9
[O-][N+]1(CC[N+]2([O-])CCCCC2)CCCCC1	nt	7.5%[11.4 µM]	0.7%[11.4 µM]	-20.8%[11.5 µM]	-3.2%[11.4 µM]	nt
NC(=O)N/N=C1\CC[C@H](O)C[C@@H]1CC(=O)O	nt	-2.5%[11.4 µM]	1.4%[11.4 µM]	-6.8%[11.5 µM]	24.6%[11.4 µM]	nt
O=C1c2ccc(Oc3ccc4c(c3)C(=O)N(CCCCO)C4=O)cc2C(=O)N1CCCCO	>57	10.1%	0.8%	20µM*	0.8%	>76.9
CC1(c2ccc3noc(-c4ccc(Cl)cc4)c3c2)OCCO1	?	?	-1.8%	15.8µM*	?	>76.9
COC1C(O)COC1/C=C/c1ccccc1 (stereo not given)	nt	0.0%[11.4 µM]	nt	0.7%[11.5 µM]	1.4%[11.4 µM]	nt
COc1cc(NC(=O)C(C)C)ccc1NC(=O)c1ccco1	nt	-3.2%	20µM*	-0.1%	6.6%	>76.9
Cc1cc(NC(=O)c2ccc3c(c2)OCCO3)no1	3*	-4.5%	2µM*	-0.6%	2.9%	nt
CN(Cc1ccco1)c1nc(-c2ccoc2)nc2ccccc12	nt	?	-1.1%[2.29 µM]	-16.0%	15.8µM*	nt
CC(=O)Nc1ccc(S(=O)(=O)Nc2ccc(N3CCOCC3)cc2)cc1	>57	-8.0%	-12.0%	-21.8%	0.5%	>76.9
O=C(O)c1cccc(COc2ccc(CO)cc2Cl)c1	0.954*	5.2%	1µM*	-0.9%	1.5%	>76.9
SMILES	PK Bst	TSHR agonist	Luciferase inh	ERK AVP inh	HEK293 cAMP cs	GBA mod
Cn1c(-c2ccc(CN3CCCCC3)o2)nc2ccccc21	>11.4	-2.0%	12.6µM*	-9.2%	22.4%	>76.9
Cc1ccc(NC(=O)c2ccco2)c(NC(=O)CN2C(=O)c3ccccc3C2=O)c1	>57	5.8%	-1.4%	-11.3%	1.8%	>76.9
O=C(Nc1cccc(-c2nc3cc(Cl)ccc3o2)c1)C1CCCO1 (stereo not given)	i	3.3%	-10.9%	20µM*	11.2%	nt
CCc1ccccc1Nc1nc(N)nc(COC(=O)c2cccn2C)n1	>57	2.7%	0.2%	1.7%	0.0%	>76.9
Fc1ccc(-c2nnc(NC3=NCCCCC3)o2)cc1	4.51*	-7.4%	2.51µM*	-16.1%	-2.1%	>76.9
O=C(c1ccco1)c1cn(CC(=O)N2CCCc3ccccc32)c2ccccc12	>57	?	-1.7%	-20.0%	25.1µM*	>76.9
COC(=O)c1ccc(C(NC(=O)OCc2ccccc2)/C(I)=C/[C@@H](C)C(=O)NCc2ccc(C)o2)cc1 (stereo not given in full)	nt	nt	nt	-2.1%	14.5%	nt
c1ccc2c(c1)NC1(CCCC1)n1c-2nc2ccccc21	i	23.9%	25.1µM*	7.1%	11.2%	nt
Cc1ccc(S(=O)(=O)NCCCOC(=O)Nc2ccncc2)cc1	>57	5.1%	-0.1%	13.0%	6.0%	8.86*
O=C(CSc1nnc(SCc2ccc(Cl)cc2)s1)N1CCOCC1	nt	?	12.6µM*	-8.6%	?	>76.9
Cc1noc(C)c1COC(=O)c1cc(C)n(-c2ccccc2)c1C	>57	?	-5.9%	2.9%	?	>76.9
Cc1nc2ccccn2c1-c1nnco1	>57	0.2%	-2.8%	-12.0%	0.7%	>76.9
Cc1cc(=O)oc2cc(OC(C)C(=O)N3CCCc4ccccc43)ccc12 (stereo not given)	>57	?	-5.1%	-25.4%	25.1µM*	>76.9
COc1cc(-c2cc(C(=O)N3CCN(c4ccccn4)CC3)c3ccccc3n2)cc(OC)c1OC	>57	15.4%[11.4 µM]	-0.1%	14.8%	0.4%	14.6*
O=C(O)c1cccc(COCC(F)(F)C(F)F)c1	>57	-1.7%	-0.4%	-7.2%	6.4%	>76.9
C/C(=C\COc1cc(=O)[nH]c2ccccc12)CC[C@@H](O)C(C)(C)O	nt	0.8%	-2.0%[11.4 µM]	nt	-4.3%	nt
CC(=O)Nc1ccc(Oc2ccc3nc(C)[nH]c3c2)cc1	>25.6	nt	-2.2%[25.5 µM]	nt	nt	nt
COc1ccc(OC)c(NC(=O)c2cc3sccc3n2C)c1	nt	?	-26.2%	-14.1%	25.1µM*	>76.9
CCN1CCN(c2ncc(C(=O)Nc3cc(Cl)c(OC)cc3OC)c3ccccc23)CC1	>57	16.1%	4.1%	7.1%	13.4%	i
Cc1cccc(NC(=O)c2ccc(S(=O)(=O)N(C)C)cc2)n1	>57	-7.3%	-1.9%	0.2%	2.6%	>76.9
COc1ccc(-c2nnc(N(C)C(=O)c3cccnc3)s2)cc1	nt	-1.4%	6.31µM*	0.5%	6.0%	>76.9
CCCn1c(-c2ccc(F)cc2)nc2c(NCCN3CCCC3)nc(C)nc21	nt	?	nt	21.9%	?	nt
COC1/C=C/OC2(C)Oc3c(C)c(O)c4c(O)c(c(/C=N/N5CCN(C)CC5)c(O)c4c3C2=O)NC(=O)/C(C)=C/C=C/C(C)C(O)C(C)C(O)C(C)C(OC(C)=O)C1C (stereo not given)	nt	nt	nt	-28.2%	nt	nt
N=c1n(CCN2CCOCC2)c2ccccc2n1CC(O)COc1ccccc1 (stereo not given)	>57	?	-0.8%	2.4%	?	i
